The values that follow come from PubChem BioAssay (NCATS).

What is called viability is a read-out of living cells in per cent, often relative to untreated cells.

Experiment [1] is described as follows: BET inhibitor-based combinations targeting novel dependencies in MECOM-rearranged (r) AML: SET-2 cell line (AID 2202231). Also: nearly all actives have a fitted effect of over 35% in size.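 As to viability: plate controls were DMSO treated cells for no effect and wells without cells for full effect.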 The note with it: SET-2 AML cells viability, CellTiter-Glo luminescence, 48 h; viability: hits give low values, concentration not given here. In a few lines:
(§1)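 500 cells/well; 11-pt dose curve; 48 h, standard incubator; CellTiter-Glo luminescence after 15 min RT; DMSO/empty-well normalization; AUC plus Z-AUC (mean-centered within each line).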
(Cellular ATP, detected with luciferase, serves as a proxy for viable cell number.)

Experiment [2] can be described thus: BET inhibitor-based combinations targeting novel dependencies in MECOM-rearranged (r) AML: OCI-AML3 cell line (AID 2202232). Also: nearly all actives have a fitted effect of over 35% in size. To be noted: Potency: OCI-AML3 viability. The method in brief:
as §1

Experiment [3] can be described thus: BET inhibitor-based combinations targeting novel dependencies in MECOM-rearranged (r) AML: MV-4-11 cell line (AID 2202233). Also: nearly all actives have a fitted effect of over 45% in size. The method in brief: (§2)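 Cells were plated at 500 per well and exposed to each drug across an 11-point dose range for 48 hr at standard incubator conditions. Viability was read by CellTiter-Glo luminescence, and activity was expressed as AUC and per-cell-line Z-transformed AUC.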

The nature of experiment [4]: BET inhibitor-based combinations targeting novel dependencies in MECOM-rearranged (r) AML: HNT-34 cell line (AID 2202234). Also: nearly all actives have a fitted effect of over 35% in size. In a few lines: as §2
The nature of experiment [5]: BET inhibitor-based combinations targeting novel dependencies in MECOM-rearranged (r) AML: UCSD-AML1 cell line (AID 2202235). Also: nearly all actives have a fitted effect of over 40% in size. In a few lines: as §2
The nature of experiment [6]: BET inhibitor-based combinations targeting novel dependencies in MECOM-rearranged (r) AML: AML-191 cell line (AID 2202236; also: nearly all actives have a fitted effect of over 35% in size). In a few lines: as §1
A short description of experiment [7]: BET inhibitor-based combinations targeting novel dependencies in MECOM-rearranged (r) AML: AML-194 cell line (AID 2202237; also: nearly all actives have a fitted effect of over 40% in size). In a few lines:
as §1

SMILES strings stand for the structures. Records with an inconclusive call do not appear. Unmarked numbers belong to inactive results. Active and inactive are the calls of the source. Calls follow the shape of the dose curve; as a rule, active = well fitted curve in the direction sought with a large enough effect; inconclusive = small, poorly fitted or top-dose-only effect, or another doubt; inactive = no such curve, though single readings can be large; an effect the other way counts as inactive or inconclusive. Non-standard residues stand in square brackets, D forms with d. Residues, ends and D or L forms follow the SMILES beside them. *: point of attachment. Benzoyl(4-tBu) = CC(C)(C)c1ccc(C(=O)*)cc1; Lys(Et2) = CCN(CC)CCCC[C@H](N)C(=O)O
Potency is read from the fitted curve at half-maximal effect.

With `CCOc1ccc(-n2c([C@@H](C)N(Cc3cccnc3)C(=O)Cc3ccc(F)c(C(F)(F)F)c3)nc3ncccc3c2=O)cc1`, in experiment [1], the viability was 112%. Also, the Potency entry in experiment [2], in experiment [4], in experiment [5] and in experiment [6] was “inactive” each time. In addition, the Potency in experiment [3] was 18600 nM (active).

As for `CC(C)(O)CNc1ncc(-c2ccnc(Nc3ccncc3)n2)c(CC2CC2)n1`, the Potency is 18600 nM (active) in experiment [1]; 18600 nM (active) in experiment [2]; 5900 nM (active) in experiment [3]; 9340 nM (active) in experiment [4]; 14800 nM (active) in experiment [5]; 13200 nM (active) in experiment [6].

With `CC(C)(NS(=O)(=O)c1ccc2c(Cl)cnc(N=C(N)N)c2c1)C(=O)O`, in experiment [1], the viability was 117%. Further, the Potency result in experiment [2], in experiment [3], in experiment [4], in experiment [5] and in experiment [6] was “inactive” throughout.

`CC[C@@H]1[C@H](F)C(=O)N[C@@H]1COc1nccc2cc(C(N)=O)c(OC)cc12`: the Potency is 14800 nM (active) in experiment [1]; 14800 nM (active) in experiment [2]; 8330 nM (active) in experiment [3]; 11800 nM (active) in experiment [4]; 20900 nM (active) in experiment [5]; 14800 nM (active) in experiment [6].

On to `CC1(C)O[C@@H]2C[C@H]3[C@@H]4CCC5=CC(=O)C=C[C@]5(C)[C@H]4[C@@H](O)C[C@]3(C)[C@]2(C(=O)CO)O1`, for which the viability in experiment [1] was 114%. Moreover, the Potency result in experiment [2], in experiment [3], in experiment [4], in experiment [5] and in experiment [6] was “inactive” throughout. Besides, in experiment [7], the Potency is 332 nM (active).

Take `C[C@H](NC(=O)CCC(F)(F)F)C(=O)N[C@@H]1C(=O)N(CCO)c2ncccc2-c2ccccc21`: the viability in experiment [1] is 95.9%. Also, the Potency result in experiment [2], in experiment [3], in experiment [4], in experiment [5] and in experiment [6] was “inactive” in each case.

Turning to `CCN(CC)CCCC[C@H](NC(=O)[C@H](CC(C)C)NC(=O)[C@H](C)NC(=O)[C@H](Cc1ccccc1)NC(=O)c1ccc(C(C)(C)C)cc1)C(=O)N[C@@H](CO)C(=O)OC` ({Benzoyl(4-tBu)}-FAL[Lys(Et2)]S-OMe), the viability in experiment [1] is 71.5%. The Potency result in experiment [2], in experiment [3], in experiment [4], in experiment [5] and in experiment [6] was “inactive” each time.

`COc1cc2c(cc1O)CCN[C@]21CS[C@@H]2c3c(OC(C)=O)c(C)c4c(c3[C@H](COC1=O)N1[C@@H]2[C@H]2c3c(cc(C)c(OC)c3O)C[C@@H]([C@@H]1O)N2C)OCO4`: the Potency in experiment [1] was 9.6 nM (active); in experiment [2] it was 9.6 nM (active); in experiment [3], 4.3 nM (active); in experiment [4], 8.5 nM (active); in experiment [5], 9.6 nM (active); in experiment [6], 9.6 nM (active).

As for `COc1cc(C)[nH]c(=O)c1CN1CCc2c(Cl)cc([C@H](OC)C3COC3)c(Cl)c2C1=O`, the viability in experiment [1] is 112%. Further, the Potency entry in experiment [2], in experiment [3], in experiment [4], in experiment [5] and in experiment [6] was “inactive” each time.

With `COc1cc(=C2C=c3ccccc3=N2)[nH]/c1=C/c1[nH]c(C)cc1C`, the Potency was 4170 nM (active) in experiment [1]; 2630 nM (active) in experiment [2]; 2350 nM (active) in experiment [3]; 3720 nM (active) in experiment [4]; 3320 nM (active) in experiment [5]; 2350 nM (active) in experiment [6]. For the same molecule, the Potency in experiment [7] is 5900 nM (active).

For `N#CC(c1ccnc(NCCc2cccnc2)n1)c1nc2ccccc2s1` (stereo not given), the Potency in experiment [1] was 18600 nM (active); in experiment [2], 18600 nM (active); in experiment [3], 6610 nM (active); in experiment [4], 14800 nM (active); in experiment [5], 18600 nM (active); in experiment [6], 16600 nM (active).

On to `Cc1c[nH]c2nc(Nc3ccc(N4CCN(C)CC4)c(F)c3)nc(-c3cccc(CC#N)c3)c12`, for which the Potency in experiment [1] is 2630 nM (active); in experiment [2], 2950 nM (active); in experiment [3], 33.2 nM (active); in experiment [4] it was 662 nM (active); in experiment [5] it was 742 nM (active); in experiment [6], 742 nM (active). The Potency in experiment [7] was 833 nM (active).

As to `CCCc1nc(C)c2c(=O)[nH]c(-c3cc(S(=O)(=O)N4CCN(CC)CC4)ccc3OCC)nn12`, the viability in experiment [1] was 114%. For the same molecule, in experiment [2], the Potency is 3720 nM (active). Besides, the Potency result in experiment [3], in experiment [4], in experiment [5] and in experiment [6] was “inactive” each time.

For the molecule `N=C1S/C(=C\c2ccc(-c3ccc4c(c3)C(=O)NC4=O)o2)C(=O)N1c1ccc(Br)cc1`, the viability in experiment [1] is 117%. For the same molecule, the Potency result in experiment [2], in experiment [3], in experiment [4], in experiment [5] and in experiment [6] was “inactive” throughout.

Take `CN(C)C/C=C/C(=O)Nc1ccc(C(=O)N2CCC[C@@H](Nc3ncc(Cl)c(-c4c[nH]c5ccccc45)n3)C2)cc1`: the Potency was 5900 nM (active) in experiment [1]; 372 nM (active) in experiment [2]; 235 nM (active) in experiment [3]; 235 nM (active) in experiment [4]; 468 nM (active) in experiment [5]; 2350 nM (active) in experiment [6]. In experiment [7], the Potency is 1660 nM (active).

Regarding `CN1CCC(c2c(O)cc(O)c3c(=O)cc(-c4ccccc4Cl)oc23)C1CO` (stereo not given), the Potency was 1320 nM (active) in experiment [1]; 742 nM (active) in experiment [2]; 934 nM (active) in experiment [3]; 833 nM (active) in experiment [4]; 1050 nM (active) in experiment [5]; 662 nM (active) in experiment [6]. The Potency in experiment [7] was 1050 nM (active).

Turning to `COC(=O)/C=C/C(=O)OC`, the viability in experiment [1] was 117%. For the same molecule, the Potency result in experiment [2], in experiment [3], in experiment [4], in experiment [5], in experiment [6] and in experiment [7] was “inactive” in each case.

As to `C=C[C@H]1CN2CCC1C[C@@H]2C(O)c1ccnc2ccc(OC)cc12` (stereo not given in full), in experiment [1], the viability was 103%. For the same molecule, the Potency entry in experiment [2], in experiment [4], in experiment [5], in experiment [6] and in experiment [7] was “inactive” each time. Further, the Potency in experiment [3] is 18600 nM (active).
